Compounds with a hit are over-represented: about 19% of the library has one in this group of screens.
IL-1B inflam inh = qHTS for Inhibitors of Inflammasome Signaling: IL-1-beta AlphaLISA Primary Screen; THP-1 LPS/ATP IL-1B secretion, AlphaLISA, 16 h; stronger effect = lower value; activity change, % at 57.5 µM; hit rate 4.7% among 360,000; in the data active = activity change below about -50%; inconclusive = mostly about -30% to -49%; note: % is set by controls: 0 for no effect and ±100 for the full control effect
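Secreted IL-1B measured by AlphaLISA bead assay after 16 h compound exposure of THP-1 cells; compounds (final up to 57.5 uM) added 1 h before LPS (250 ng/mL) and ATP (1.25 mM) stimulation; lower signal means less secretion.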
BCR signal inh = qHTS Assay to Find Inhibitors of Chronic Active B-Cell Receptor Signaling | hit rate 0.05% among 340,000 | ABC-DLBCL IkBa-CBG/CBR reporter, luminescence ratio, 4 h | Potency, µM (titrated, usually from 46.1 µM), inactives show at the top dose activity change, negative = inhibition, actives largely listed as inhibitors; active = well fitted inhibition curve with a large enough effect in the signal ratio, with a control signal flat, not every such curve was filed as active; inconclusive = small, poorly fitted or top-dose-only effect, or effect the other way, or a change in a side signal; the % refers to the signal ratio;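 note: potency is the fitted concentration of half-maximal effect; plate controls were basal doxycycline-induced cells for no effect and cells given 10 µM MG132 for full effect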
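Compounds up to 46 uM were incubated four hours with TMD8 cells whose green CBG68 luciferase is fused to IkappaBalpha; red CBR luminescence normalised the signal, and concentration-effect curves were fitted to fusion, red and ratio data.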
SW480 rerep = A quantitative high throughput screen for small molecules that induce DNA re-replication in SW480 colon adenocarcinoma cells; SW480 DNA re-replication, Hoechst DNA content imaging, 48 h; Potency, µM (titrated, usually from 46.1 µM), inactives show top-dose re-replication activation, usual class: activators; hit rate 1.8% among 340,000; AID 624297, 2012; note: potency is the fitted concentration of half-maximal effect; % of control where 0% means no effect; nearly all actives have a fitted effect of over 55% in size
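Quantitative HTS format with DMSO vehicle controls; 48 hr drug incubation at 37 C, then 40 min Hoechst staining and scanning imager measurement at 405 nm excitation.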
TDP1 cell noCPT = qHTS for Inhibitors of human tyrosyl-DNA phosphodiesterase 1 (TDP1): qHTS in cells in absence of CPT; DT40 Tdp1-/- hTDP1 cells, no CPT, ATP luminescence, 48 h; Potency, µM (highest dose often 46.2 µM), without a hit: at the top dose activity change, negative = growth inhibition, actives largely listed as inhibitors; hit rate 15% among 420,000; AID 686978, 2013; note: potency is the fitted concentration of half-maximal effect; % is set by controls: 0 for no effect and ±100 for the full control effect; nearly all actives have a fitted effect of over 55% in size
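Compound effects on proliferation are scored in DT40 Tdp1-/-;hTDP1 cells in the absence of CPT. ATP levels (CellTiter-Glo luminescence) are recorded after a ≥48 hr, 37 °C incubation.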
MCF10A rerep = A quantitative high throughput screen for small molecules that induce DNA re-replication in MCF 10a normal breast cells; AID 624296, 2012; Potency, µM (series often up to 46.1 µM), inactives show top-dose activity, positive = re-replication, hits mostly activators; hit rate 2.9% among 350,000; MCF 10A DNA re-replication, Hoechst nuclear intensity, 48 h; note: potency is the fitted concentration of half-maximal effect; % of control where 0% means no effect; nearly all actives have a fitted effect of over 50% in size
DT40 TDP1 CPT = qHTS for Inhibitors of human tyrosyl-DNA phosphodiesterase 1 (TDP1): qHTS in cells in presence of CPT; Potency, µM (top dose mostly 46.2 µM), for the others: at the top dose activity change, negative = growth inhibition, usual class: inhibitors; AID 686979, 2013; chicken DT40 Tdp1-/-;hTDP1 cells + 20 nM CPT, ATP luminescence, 48 h; hit rate 12% among 420,000; note: potency is the fitted concentration of half-maximal effect; % is set by controls: 0 for no effect and ±100 for the full control effect; nearly all actives have a fitted effect of over 55% in size
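Chicken DT40 Tdp1-/- cells stably complemented with human TDP1 were seeded at 400 cells/well in medium containing 20 nM camptothecin, exposed to pin-transferred compounds, and grown at 37 °C for at least 48 hr. Viability was read as ATP luminescence.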
Numbers without * were called inactive; i = inactive; u = inconclusive; x = no result shown. Unless noted, calls come from the whole dose curve; as a rule, active = well fitted curve in the direction sought with a large enough effect; inconclusive = small, poorly fitted or top-dose-only effect, or another doubt; inactive = no such curve, though single readings can be large; an effect the other way counts as inactive or inconclusive.

SMILES | IL-1B inflam inh | BCR signal inh | SW480 rerep | TDP1 cell noCPT | MCF10A rerep | DT40 TDP1 CPT
CCCn1c(NC(=O)CN2C(=O)NC3(CCCCC3)C2=O)nc2ccccc21 | 5 | u | u | 23µM* | -8% | u
CCOC(=O)c1cc(-c2ccccc2)n(CCC(=O)NCc2ccccc2Cl)c1C | x | 2% | x | 13µM* | x | u
Cc1[nH]c2c(ccc3cccnc32)c1C | x | -1% | -25% | -27% | 4% | 16%
CCOc1ccc(NC(=O)Nc2cccn(Cc3ccccc3)c2=O)cc1 | -74* | u | 10% | 15µM* | 17% | u
Cc1ccc(-n2nc(C(=O)N3CCCCC3)c(=O)n(C)c2=O)cc1 | x | x | x | -8% | x | 2%
c1ccc2c(C(c3nnnn3-c3ccc4c(c3)OCCO4)N3CCCC3)ccnc2c1 (centres undefined) | 51 | x | x | u | x | -2%
COc1ccccc1Nc1ccc(C(=O)NC2CCCCC2)cn1 | u | -6% | u | u | 0% | u
COc1ccc(CCC(=O)NCCNC(=O)CCc2ccc(OC)cc2)cc1 | -6 | 2% | -15% | -2% | 10% | 8%
COc1ccc(C(=O)C(=O)N2CCC(Cc3ccccc3)CC2)cc1OC | -15 | x | x | 21µM* | x | u
O=C(CNC(=O)c1ccc(Br)cc1)c1ccccc1 | -65* | u | u | 5% | 2% | -8%
CCn1cc(CN2CCC(C(=O)Nc3ccc(Oc4ccccc4F)cc3)CC2)c(C)n1 | i | 1% | u | 26µM* | 21µM* | u
Cc1c(F)c(N2CCNC(C)C2)cc2c1c(=O)c(C(=O)O)cn2C1CC1 (centres undefined) | x | x | 5% | 4% | 11% | 0%
COc1cc(/C=N/n2c(-c3ccccc3)n[nH]c2=S)ccc1O | 81 | u | -14% | -13% | -1% | 1%
O=C1NC[C@@H](CCCCN2C[C@H](Cc3ccc(O)cc3)N(CCc3ccc(O)cc3)C(=O)C2=O)N(CCc2ccccc2)C1=O | 4 | x | x | -27% | x | -19%
O=S(=O)(Nc1ccccc1N1CCOCC1)c1ccc(Cl)cc1 | 53 | 0% | u | -14% | -4% | u
CCOC(=O)c1[nH]c2ccccc2c1NC(=O)c1cc(Cl)ccc1Cl | x | x | x | -25% | x | u
CCC(C)NC(=O)c1sc2nc(C)c(C(=O)Nc3ccc(Cl)cc3)c(-c3ccc(Br)cc3)c2c1N (centres undefined) | x | x | x | 21µM* | x | u
CC1CCC2(CC1)C(Nc1cccc(Cl)c1)=NC(=S)N2CC#N (centres undefined) | -4 | u | -3% | 16µM* | 18% | u
O=C(c1cc(Br)ccc1O)N1CCN(S(=O)(=O)Cc2ccccc2)CC1 | 0 | u | 2% | 12µM* | -2% | u
Cc1ccc(NC(=O)c2ccc3nc[nH]c3c2)c(O)c1 | 25 | u | -3% | -9% | 2% | 1%
O=c1oc2c3c4c(cc2c2c1CCC2)OCCN4CCC3 | u | u | u | u | u | 18µM*
CCN(CC)CCNC(=S)Nc1ccc2nc(N3CCCC3)cc(C)c2c1 | -66* | u | u | 10µM* | u | 13µM*
COc1ccc(-c2nc(CSCC(=O)N3CCN(c4cccc(C)c4C)CC3)c(C)o2)cc1OC | x | u | x | 23µM* | x | 18µM*

Assay outcomes as filed in PubChem BioAssay.
